Data published in PubChem BioAssay.
Where “and” joins values, the source holds several entries; their conditions need not be identical. Equal entries are not always repeated. Calls of active or inactive are those of the source. Unless noted, how the calls were made is not given here.

Tests used:
[1] = test system: Wnt5a (protein binding on small-molecule microarray); assay: small molecules binding Wnt5a protein – biophysical, small-molecule microarray, 635/667 nm fluorescence, primary screen (AID 1142); details: 635 nm fluorescence, higher = more signal;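 further: fluorescence read at 667 nm with signal to noise per printed feature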
[2] = ATP-based viability of Huh7 replicon cells – cell-based, CellTiter-Glo luminescence, basal, 48 h, cytotoxicity control for HCV replication inhibitor project, primary screen (AID 1143); details: higher = more signal, called active from +8 up or from −8 down;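 further: Huh7 hepatoma cells carrying a hepatitis C replication reporter with no stimulus; test concentration not given here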
[3] = Pseudomonas biofilm growth suppression – PAO1 strain, BacTiter-Glo luminescence, LB-PBS, primary screen (AID 1144); details: P. aeruginosa PAO1 biofilm, 12 h, higher = more signal
[4] = basal CRE-LacZ reporter activity in PC12 – cell-based, unstimulated, primary screen (AID 1145); details: no forskolin, luminescence, 4.5 h, higher = more signal, called active from +8 up or from −8 down
[5] = forskolin-driven CRE-LacZ activity in PC12 – cell-based, CRE-LacZ reporter, forskolin-stimulated, primary screen (AID 1146); details: luminescence, 4.5 h, higher = more signal, called active from +8 up or from −8 down;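 further: PC12 cells with 6xCRE LacZ reporter stimulated by forskolin 10 µM; beta-galactosidase reporter signal reflecting CREB driven transcription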
[6] = target: Streptavidin (Streptomyces avidinii) (UniProt P22629); assay: compounds binding control protein streptavidin – biophysical, small-molecule microarray, 635/667 nm fluorescence, artefact control for SMM compound annotation, primary screen (AID 1147); details: higher = more signal;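 further: signal reflects streptavidin binding to arrayed compounds as a control protein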
[7] = probe aInhba binding on compound microarray – biochemical, small-molecule microarray, 635/667 nm fluorescence, primary screen (AID 1148); details: higher = more signal;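 further: score merges 667nm spot fluorescence with signal-to-noise for antibody binding to printed compounds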
Torsin-1A (Homo sapiens) [8] = target: Torsin-1A (Homo sapiens) (UniProt O14656); assay: TOR1A wild-type binding on microarray – cell lysate, small-molecule microarray, lysate, 635/667 nm, primary screen (AID 1149); details: COS7 hTOR1A-WT lysate, 635 nm fluorescence, higher = more signal
Torsin-1A (Homo sapiens) [9] = target: Torsin-1A (Homo sapiens) (UniProt O14656); assay: torsin A mutant lysate binding on microarrays – cell lysate, small-molecule microarray, COS7 lysate, 635/667 nm fluorescence, primary screen (AID 1150); details: COS7 hTOR1A mutant lysate, 635 nm fluorescence, higher = more signal;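 further: score pools 667 nm emission and signal to noise measuring lysate protein binding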
[10] = test system: Sonic hedgehog protein (Shh); assay: Sonic hedgehog microarray binding compounds – biochemical, small-molecule microarray, 635/667 nm fluorescence, primary screen (AID 1151); details: 635 nm fluorescence, higher = more signal;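 further: Shh protein binding to compounds spotted on small-molecule microarray slides; score combines spot fluorescence intensity with signal-to-noise across triplicate slides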
[11] = optical density shifts of acrAB sulA E. coli – strain DRC41, OD650, 48 h, E. coli filamentation inducer project, primary screen (AID 1152); details: higher = more signal, called active from +8 up or from −8 down;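 further: E. coli MC1000 strain DRC41 lacking acrAB efflux pump and sulA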
[12] = probe aLefty1 binding on compound microarray – biochemical, small-molecule microarray, 635/667 nm fluorescence, primary screen (AID 1153); details: higher = more signal;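 further: score merges spot fluorescence with signal-to-noise ratio from the scanned slide images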
[13] = plasmodial surface anion channel blockers, osmotic lysis – cell-based, P. falciparum Indochina, OD700, 1 h, primary screen (AID 1154); details: P. falciparum Indochina infected RBC osmotic lysis, higher = more signal, called active from +8 up or from −8 down
[14] = plasmodial surface anion channel blockers, osmotic lysis – cell-based, P. falciparum Indochina, OD700, 2 h, primary screen (AID 1155);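 further: lysis reports solute entry through the parasite surface anion channel PSAC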; details: P. falciparum Indochina infected erythrocytes, higher = more signal, called active from +8 up or from −8 down
[15] = changes in parasitized red cell lysis, either direction – P. falciparum Indochina, OD700, 3 h, PSAC antagonist project, primary screen (AID 1156); details: P. falciparum-infected erythrocytes, osmotic lysis, higher = more signal, called active from +8 up or from −8 down
[16] = plasmodial surface anion channel blockers, osmotic lysis – cell-based, P. falciparum Indochina, OD700, 18 h, primary screen (AID 1157); details: P. falciparum Indochina infected erythrocytes, osmotic lysis OD700, 18 h; higher = more signal, called active from +8 up or from −8 down
[17] = S6 kinase pathway phospho-S6 level changes – cell-based, A549, cytoblot, luminescence, serum-stimulated, primary screen (AID 1158); details: 5 h, higher = more signal;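 further: serum-stimulated A549 lung adenocarcinoma cells; signal is phosphorylated S6 detected by cytoblot immunostaining with HRP secondary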
[18] = target: NADPH oxidase 2 (Homo sapiens) (UniProt P04839); assay: compounds shifting NOX2 Amplex Red fluorescence – cell-based, HEK293-NOX2, PMA-stimulated, NOX inhibitor project, primary screen (AID 1159); details: 45 min, higher = more signal, called active from +8 up or from −8 down; further: test concentration not given here
[19] = target: NADPH oxidase 4 (Homo sapiens) (UniProt Q9NPH5); assay: compounds shifting NOX4 Amplex Red fluorescence – cell-based, HEK293-NOX4, tetracycline-induced, NOX inhibitor project, primary screen (AID 1160); details: HEK293-NOX4, Amplex Red H2O2 fluorescence, 45 min; higher = more signal, called active from +8 up or from −8 down
[20] = target: NADPH oxidase 5 (Homo sapiens) (UniProt Q96PH1); assay: compounds shifting NOX5 Amplex Red fluorescence – cell-based, HEK293-NOX5, NOX inhibitor project, primary screen (AID 1161); details: HEK293-NOX5, ionomycin, 45 min, higher = more signal
NADPH oxidase 5 (Homo sapiens), sequence (Q96PH1 whole entry, looked up): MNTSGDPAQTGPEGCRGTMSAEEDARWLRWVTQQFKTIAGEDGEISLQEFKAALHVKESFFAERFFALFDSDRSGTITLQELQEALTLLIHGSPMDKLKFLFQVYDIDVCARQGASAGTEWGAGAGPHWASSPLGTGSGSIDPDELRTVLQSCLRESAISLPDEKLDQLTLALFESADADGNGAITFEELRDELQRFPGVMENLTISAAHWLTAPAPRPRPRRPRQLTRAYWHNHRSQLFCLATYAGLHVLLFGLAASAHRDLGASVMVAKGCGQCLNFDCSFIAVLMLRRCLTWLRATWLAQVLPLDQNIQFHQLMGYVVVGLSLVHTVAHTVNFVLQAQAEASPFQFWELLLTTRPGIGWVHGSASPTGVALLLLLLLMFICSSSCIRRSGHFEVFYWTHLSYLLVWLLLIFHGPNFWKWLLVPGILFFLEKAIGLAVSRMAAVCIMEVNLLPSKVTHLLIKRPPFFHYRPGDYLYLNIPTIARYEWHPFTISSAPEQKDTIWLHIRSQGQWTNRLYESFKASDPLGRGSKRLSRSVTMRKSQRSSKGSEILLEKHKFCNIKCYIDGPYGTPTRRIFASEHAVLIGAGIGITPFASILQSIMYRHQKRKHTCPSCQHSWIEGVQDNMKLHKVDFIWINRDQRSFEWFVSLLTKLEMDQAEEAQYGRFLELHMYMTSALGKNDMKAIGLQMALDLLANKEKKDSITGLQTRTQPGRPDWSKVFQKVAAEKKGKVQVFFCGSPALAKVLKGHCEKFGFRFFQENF

NADPH oxidase 4 (Homo sapiens), sequence (Q9NPH5 whole entry, looked up): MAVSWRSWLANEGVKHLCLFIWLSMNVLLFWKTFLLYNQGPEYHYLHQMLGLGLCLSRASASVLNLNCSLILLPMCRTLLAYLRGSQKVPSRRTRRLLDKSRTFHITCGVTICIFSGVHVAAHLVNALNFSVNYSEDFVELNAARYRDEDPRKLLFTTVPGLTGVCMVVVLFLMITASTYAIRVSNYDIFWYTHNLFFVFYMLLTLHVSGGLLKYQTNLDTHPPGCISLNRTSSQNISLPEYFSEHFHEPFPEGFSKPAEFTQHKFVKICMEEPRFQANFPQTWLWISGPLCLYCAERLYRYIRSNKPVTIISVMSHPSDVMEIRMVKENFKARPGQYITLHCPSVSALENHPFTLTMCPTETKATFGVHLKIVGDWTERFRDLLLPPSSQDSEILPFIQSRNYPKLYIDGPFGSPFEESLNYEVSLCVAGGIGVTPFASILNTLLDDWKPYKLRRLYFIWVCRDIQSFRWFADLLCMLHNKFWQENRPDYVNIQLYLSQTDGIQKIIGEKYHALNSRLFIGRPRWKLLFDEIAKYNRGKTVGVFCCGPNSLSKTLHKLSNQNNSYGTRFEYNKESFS
Streptavidin (Streptomyces avidinii), sequence (P22629 whole entry, looked up): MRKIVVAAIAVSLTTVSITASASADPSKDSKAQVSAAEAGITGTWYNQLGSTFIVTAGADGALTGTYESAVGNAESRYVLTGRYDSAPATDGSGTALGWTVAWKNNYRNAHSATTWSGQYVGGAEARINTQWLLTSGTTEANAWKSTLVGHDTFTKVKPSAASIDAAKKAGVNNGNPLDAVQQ
NADPH oxidase 2 (Homo sapiens), sequence (P04839 whole entry, looked up): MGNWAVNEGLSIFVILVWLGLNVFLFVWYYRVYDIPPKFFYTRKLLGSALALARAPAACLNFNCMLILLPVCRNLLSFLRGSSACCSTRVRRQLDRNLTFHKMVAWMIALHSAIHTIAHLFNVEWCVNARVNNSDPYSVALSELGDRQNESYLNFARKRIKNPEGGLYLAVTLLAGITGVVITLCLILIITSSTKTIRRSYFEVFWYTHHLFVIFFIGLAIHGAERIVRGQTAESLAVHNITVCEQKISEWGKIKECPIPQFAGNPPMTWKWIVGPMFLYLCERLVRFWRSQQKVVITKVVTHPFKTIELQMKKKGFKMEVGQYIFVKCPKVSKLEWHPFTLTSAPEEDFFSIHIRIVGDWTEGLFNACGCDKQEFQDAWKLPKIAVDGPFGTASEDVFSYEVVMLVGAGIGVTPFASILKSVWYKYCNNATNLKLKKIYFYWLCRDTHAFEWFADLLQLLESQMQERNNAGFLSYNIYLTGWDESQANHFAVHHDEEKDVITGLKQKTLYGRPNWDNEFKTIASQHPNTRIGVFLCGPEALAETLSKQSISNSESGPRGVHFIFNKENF
Torsin-1A (Homo sapiens), sequence (O14656 whole entry, looked up): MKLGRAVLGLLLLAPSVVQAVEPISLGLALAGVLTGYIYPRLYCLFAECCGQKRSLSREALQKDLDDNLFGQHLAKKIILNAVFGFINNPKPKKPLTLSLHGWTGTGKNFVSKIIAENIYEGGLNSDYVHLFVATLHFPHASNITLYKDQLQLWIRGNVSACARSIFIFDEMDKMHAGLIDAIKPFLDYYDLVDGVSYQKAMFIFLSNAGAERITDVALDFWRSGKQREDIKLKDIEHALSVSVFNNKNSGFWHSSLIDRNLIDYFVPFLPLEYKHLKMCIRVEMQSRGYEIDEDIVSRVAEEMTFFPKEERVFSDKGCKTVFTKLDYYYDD

For CCCCCN1CC=CC23O[C@@H]4C=CCCOC(=O)C4[C@H]2C(=O)N(C(C)CO)[C@@H]3C1=O (stereo not given in full), the composite z-score [1] was -0.226 and -0.744, the z-score [2] was -0.153 (inactive) and 0.0164 (inactive) and the z-score [3] was -1.76 (inactive) and -0.529 (inactive). For the same compound, the z-score [4] was -0.48 (inactive) and -0.639 (inactive), the z-score [5] was -0.215 (inactive) and -0.498 (inactive) and the composite z-score [6] was -0.819 and -0.0005. For the same compound, the composite z-score [7] was -0.837 and -0.0933, the composite z-score (Torsin-1A (Homo sapiens) [8]) was 1.07 and -1.42 and the composite z-score (Torsin-1A (Homo sapiens) [9]) was 0.128 and -0.904. The composite z-score [10] was 0.644 and 0.138, the z-score [11] was 1.5 (inactive) and 0.971 (inactive) and the composite z-score [12] was -0.962 and 1.57. For the same compound, the z-score [13] was 2.38 (inactive) and 0.551 (inactive), the z-score [14] was 0.174 (inactive) and 0.44 (inactive) and the z-score [15] was 0.833 (inactive) and 0.233 (inactive). For the same compound, the z-score [16] was 0.0882 (inactive) and 0.454 (inactive), the z-score [17] was 0.154 and 0.166 and the z-score [18] was 1.27 (inactive) and 1.08 (inactive). For the same compound, the z-score [19] was 0.164 (inactive) and 0.696 (inactive) and the z-score [20] was 2.09 and 2.43.
With C=CC[C@@H](O)c1ccc(O)c2ccccc12 the composite z-score [1] was 0.173 and 0.435, the z-score [2] was 0.794 (inactive) and -0.721 (inactive) and the z-score [3] was -0.498 (inactive) and -1.33 (inactive). For the same compound, the z-score [4] was 3.25 (inactive) and 2.1 (inactive), the z-score [5] was 2.5 (inactive) and 5.93 (inactive) and the composite z-score [6] was 0.49 and 0.679. For the same compound, the composite z-score [7] was -0.0553 and -0.141, the composite z-score (Torsin-1A (Homo sapiens) [8]) was 0.261 and 0.0205 and the composite z-score (Torsin-1A (Homo sapiens) [9]) was 0.426 and 0.369. For the same compound, the composite z-score [10] was 1.96 and 1.82, the z-score [11] was 1.07 (inactive) and -0.266 (inactive) and the composite z-score [12] was 0.113 and 0.176. For the same compound, the z-score [13] was 0.964 (inactive) and 0.883 (inactive), the z-score [14] was 0.263 (inactive) and 0.49 (inactive) and the z-score [15] was -0.379 (inactive) and -0.519 (inactive). The z-score [16] was 0.131 (inactive) and 0.548 (inactive), the z-score [17] was -0.241 and 0.206 and the z-score [18] was -5.68 (inactive) and -5.98 (inactive). The z-score [19] was -1.28 (inactive) and -1.66 (inactive) and the z-score [20] was 1.61 and 0.954.
With C=CCN(CCCC)C(=O)C(c1cccs1)N(C(=O)/C=C\C(=O)O)c1ccc(CCO)cc1 (stereo not given) the composite z-score [1] was -0.118 and -0.341, the z-score [2] was 0.197 (inactive) and 0.617 (inactive) and the z-score [3] was -0.568 (inactive) and 0.123 (inactive). The z-score [4] was -0.0818 (inactive) and 0.195 (inactive), the z-score [5] was -0.21 (inactive) and -0.185 (inactive) and the composite z-score [6] was -0.874 and -1.49. For the same compound, the composite z-score [7] was -0.195 and -0.331, the composite z-score (Torsin-1A (Homo sapiens) [8]) was -1.2 and -3.21 and the composite z-score (Torsin-1A (Homo sapiens) [9]) was -2.35 and -1.52. The composite z-score [10] was -0.463 and -1.18, the z-score [11] was 0.369 (inactive) and 0.133 (inactive) and the composite z-score [12] was -0.279 and -0.147. For the same compound, the z-score [13] was 0.855 (inactive) and 1.03 (inactive), the z-score [14] was -0.14 (inactive) and -0.182 (inactive) and the z-score [15] was 0.517 (inactive) and 0.0377 (inactive). The z-score [16] was 0.0866 (inactive) and 0.233 (inactive), the z-score [17] was 0.0768 and 0.0738 and the z-score [18] was 0.377 (inactive) and 0.12 (inactive). For the same compound, the z-score [19] was -0.432 (inactive) and -0.518 (inactive) and the z-score [20] was 1.18 and -0.0206.
In the case of C=CCN(CCCCC)C(=O)C(c1cccs1)N(CCOCCO)C(=O)/C=C\C(=O)O (stereo not given), the composite z-score [1] is reported as -0.845 and -0.857, the z-score [2] is reported as -0.103 (inactive) and -0.0586 (inactive) and the z-score [3] is reported as -1 (inactive) and -1.11 (inactive). The z-score [4] was -0.0778 (inactive) and -0.35 (inactive), the z-score [5] was 0.941 (inactive) and -0.947 (inactive) and the composite z-score [6] was -0.986 and -1.14. The composite z-score [7] was -0.312 and -0.204, the composite z-score (Torsin-1A (Homo sapiens) [8]) was -2.06 and -2.03 and the composite z-score (Torsin-1A (Homo sapiens) [9]) was -1.74 and -2.07. For the same compound, the composite z-score [10] was -0.556 and -0.586, the z-score [11] was 1.53 (inactive) and 1.77 (inactive) and the composite z-score [12] was -1.26 and -0.239. For the same compound, the z-score [13] was 1.03 (inactive) and 0.0763 (inactive), the z-score [14] was -1.53 (inactive) and -1.1 (inactive) and the z-score [15] was -0.772 (inactive) and -1.06 (inactive). For the same compound, the z-score [16] was -1.88 (inactive) and -1.64 (inactive), the z-score [17] was 1.27 and 0.842 and the z-score [18] was -0.224 (inactive) and 0.208 (inactive). The z-score [19] was -0.617 (inactive) and -0.64 (inactive) and the z-score [20] was -0.366 and 0.183.
In the case of CC(CO)N1C(=O)[C@@H]2C3C(=O)OCCC=C[C@H]3OC23C=CCN(CCN2CCOCC2)C(=O)[C@@H]13 (stereo not given in full), the composite z-score [1] is reported as -0.0538 and 0.351, the z-score [2] is reported as -0.0826 (inactive) and 0.0065 (inactive) and the z-score [3] is reported as 0.129 (inactive) and 0.971 (inactive). For the same compound, the z-score [4] was 0.317 (inactive) and -0.492 (inactive), the z-score [5] was 0.643 (inactive) and 0.22 (inactive) and the composite z-score [6] was -0.0427 and 1.12. For the same compound, the composite z-score [7] was -0.0719 and 0.0053, the composite z-score (Torsin-1A (Homo sapiens) [8]) was -0.674 and 0.148 and the composite z-score (Torsin-1A (Homo sapiens) [9]) was -0.198 and 0.276. The composite z-score [10] was 0.521 and 0.746, the z-score [11] was -0.671 (inactive) and -0.55 (inactive) and the composite z-score [12] was -0.181 and 0.476. The z-score [13] was 0.0695 (inactive) and 6.53 (inactive), the z-score [14] was 0.573 (inactive) and 1.15 (inactive) and the z-score [15] was 0.727 (inactive) and 0.906 (inactive). The z-score [16] was 0.138 (inactive) and 0.21 (inactive), the z-score [17] was -0.38 and -0.0957 and the z-score [18] was 1.08 (inactive) and 1 (inactive). The z-score [19] was 0.376 (inactive) and 0.0486 (inactive) and the z-score [20] was 1.25 and 2.04.
